The values that follow come from PubChem BioAssay (NCI).

Compounds without any hit were thinned out: in the full panel of roughly 83,000, 20% have a hit.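 Negative percent growth values reflect cell death: -40 means 40% of the cells present at the start died, and -100 means all died.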 Unmarked numbers belong to inactive results. Activity calls are given as the source filed them. How the source made its calls: active means growth percent below 10; inactive means the rest.

Among the test systems are NCI-H23 lung; NCI-H226 lung; NCI-H322M lung; HOP-62 NSCLC; NCI-H460 lung; HOP-92 NSCLC; NCI-H522 lung; A549/ATCC NSCLC; 786-0 renal; COLO 205 colon.
Common to all, as to assay: NCI-60 one-dose screen, 48 h (100 = growth as untreated, 0 = no growth, -100 = all killed)
What all share (conditions): 10 µM

For the compound `COc1ccc2c(NCCCCCCCCNc3c4ccccc4nc4cc(OC)ccc34)c3ccccc3nc2c1`, the growth in the assay with NCI-H23 lung is -92.2% (active); in the assay on NCI-H226 lung it was -65.3% (active); with NCI-H322M lung, -74.3% (active); with HOP-62 NSCLC it was -99.2% (active); in the assay with NCI-H460 lung it was -100% (active); in the assay with HOP-92 NSCLC it was -100% (active). The growth in the assay on NCI-H522 lung is -74.1% (active); with A549/ATCC NSCLC, -64.7% (active); in the assay on 786-0 renal, -100% (active); in the assay on COLO 205 colon, -100% (active).

For the compound `CC(=O)Nc1c(C)cc(C)cc1C`, the growth in the assay with NCI-H23 lung is 101%; in the assay on NCI-H226 lung it was 101%; in the assay on NCI-H322M lung, 103%; with HOP-62 NSCLC it was 109%; with NCI-H460 lung, 105%; in the assay with HOP-92 NSCLC it was 69%. Further, the growth with NCI-H522 lung is 94%; with A549/ATCC NSCLC, 102%; with COLO 205 colon, 110%.

On to `C/C(=N\NC(=O)c1ccccc1N)c1ccccc1O`, for which the growth in the assay on NCI-H23 lung is 38.7%; in the assay with NCI-H226 lung, 52.8%; with NCI-H322M lung, 26.4%; in the assay with HOP-62 NSCLC, 43.3%; with NCI-H460 lung it was 23.5%; in the assay on HOP-92 NSCLC, 18.2%. Further, the values for the growth in the assay on A549/ATCC NSCLC, in the assay on 786-0 renal and with COLO 205 colon were 28.2%, 60.6% and 9.89% (active), respectively.

For the compound `O=C(NC1CCCCC1)OCc1c(COC(=O)NC2CCCCC2)c(-c2ccc(Cl)c(Cl)c2)n2c1CCC2`, the growth in the assay on NCI-H23 lung is 22.7%; in the assay with NCI-H226 lung, 2.9% (active); in the assay with NCI-H322M lung, 48.6%; in the assay on HOP-62 NSCLC, 27.4%; in the assay on NCI-H460 lung, 3.73% (active); in the assay with HOP-92 NSCLC it was -1.46% (active). Moreover, the growth is -23.9% (active) in the assay with NCI-H522 lung, 8.95% (active) in the assay on 786-0 renal and 31.8% with COLO 205 colon.

With `NC(=O)c1ccc(N=C(N)N=C(N)N)cc1`, the growth in the assay with NCI-H23 lung is 102%; with NCI-H226 lung, 84.1%; with NCI-H322M lung, 90.6%; in the assay on HOP-62 NSCLC, 87.2%; in the assay on NCI-H460 lung, 104%; in the assay on HOP-92 NSCLC, 83.2%. The growth in the assay with NCI-H522 lung was 103%; in the assay with 786-0 renal, 96.4%; in the assay with COLO 205 colon it was 115%.

Take `O=C(OCC(O)C1OC(c2ccccc2)OC(COC(=O)c2ccccc2)C1O)c1ccccc1` (stereo unspecified): the growth in the assay with NCI-H23 lung was 111%; with NCI-H226 lung, 99.6%; in the assay with NCI-H322M lung it was 109%; with HOP-62 NSCLC, 99%; with NCI-H460 lung it was 104%; with HOP-92 NSCLC, 89.8%. Further, the growth is 94.8% in the assay with A549/ATCC NSCLC, 111% in the assay with 786-0 renal and 99.9% with COLO 205 colon.

In the case of `C[N+](C)(C)C(=O)c1ccccc1`, the growth in the assay on NCI-H23 lung is 99.5%; in the assay on NCI-H226 lung, 102%; in the assay with NCI-H322M lung it was 118%; in the assay on HOP-62 NSCLC, 101%; with NCI-H460 lung, 119%; with HOP-92 NSCLC it was 102%. Also, the growth with A549/ATCC NSCLC is 101%; with 786-0 renal, 109%; with COLO 205 colon it was 109%.

As for `Nc1ccc(N)c([N+](=O)[O-])c1`, the growth in the assay on NCI-H23 lung is 103%; in the assay with NCI-H226 lung, 94.1%; in the assay with NCI-H322M lung, 101%; in the assay on HOP-62 NSCLC it was 111%; in the assay with NCI-H460 lung it was 96%; in the assay with HOP-92 NSCLC, 109%. Besides, the results for the growth in the assay with NCI-H522 lung, in the assay with 786-0 renal and with COLO 205 colon were 86.4%, 118% and 112%, respectively.

`CN(C)c1ccc(C(c2ccc(O)cc2)c2ccc(N(C)C)cc2)cc1`: the growth in the assay with NCI-H23 lung is 104%; in the assay with NCI-H226 lung, 92.9%; in the assay on NCI-H322M lung it was 98.4%; in the assay on HOP-62 NSCLC, 99.7%; in the assay on NCI-H460 lung, 98.6%; with HOP-92 NSCLC, 90.9%. For the same compound, the growth was 81.1% in the assay on NCI-H522 lung, 105% in the assay on 786-0 renal and 101% with COLO 205 colon.

As for `CC1(C)Nc2cccc3c(N=Nc4ccc(N=Nc5ccccc5)c5ccccc45)ccc(c23)N1`, the growth in the assay on NCI-H23 lung was 85.1%; with NCI-H226 lung, 94%; in the assay on NCI-H322M lung, 91.4%; in the assay with HOP-62 NSCLC, 93.1%; with NCI-H460 lung, 92.1%; with HOP-92 NSCLC it was 82.6%. Also, the growth with A549/ATCC NSCLC was 99.3%; in the assay on 786-0 renal it was 122%; in the assay on COLO 205 colon it was 89.2%.

`O=[N+]([O-])c1ccc(CO)cc1`: the growth in the assay on NCI-H23 lung is 104%; in the assay with NCI-H226 lung, 98.4%; in the assay on NCI-H322M lung, 98.9%; with HOP-62 NSCLC, 90.8%; in the assay with NCI-H460 lung it was 98.7%; in the assay on HOP-92 NSCLC, 110%. In addition, the growth with NCI-H522 lung is 104%; in the assay with 786-0 renal, 94.4%; with COLO 205 colon, 109%.

Turning to `S=C1NCc2cncnc2N1`, the growth is 109% in the assay with NCI-H23 lung; 101% with NCI-H226 lung; 114% in the assay on NCI-H322M lung; 93.5% in the assay with HOP-62 NSCLC; 106% with NCI-H460 lung; 95.6% in the assay with HOP-92 NSCLC. Besides, the growth with A549/ATCC NSCLC was 98.2%; in the assay on 786-0 renal, 106%; in the assay with COLO 205 colon, 111%.

Turning to `O=S(=O)(O)c1ccc(Cl)c(Cl)c1`, the growth was 101% in the assay on NCI-H23 lung; 111% in the assay on NCI-H226 lung; 127% in the assay on NCI-H322M lung; 102% in the assay on HOP-62 NSCLC; 110% with NCI-H460 lung; 94.3% in the assay with HOP-92 NSCLC. In addition, the values for the growth with A549/ATCC NSCLC, in the assay with 786-0 renal and with COLO 205 colon were 95.5%, 98.5% and 117%, respectively.

On to `COc1ccccc1N1CCN(C(=S)Nc2ccccc2)CC1`, for which the growth in the assay on NCI-H23 lung was 92.8%; in the assay on NCI-H226 lung, 99.4%; in the assay with NCI-H322M lung it was 93.2%; with HOP-62 NSCLC, 89.7%; with NCI-H460 lung, 102%; in the assay with HOP-92 NSCLC, 80.9%. Also, the values for the growth in the assay on A549/ATCC NSCLC, in the assay with 786-0 renal and with COLO 205 colon were 99.7%, 96.3% and 97.4%, respectively.

With `CC(C(=O)O)(C1CCCCC1)C1(O)CCCCC1` (stereo unspecified), the growth in the assay on NCI-H23 lung is 103%; in the assay with NCI-H226 lung it was 102%; in the assay with NCI-H322M lung, 101%; with HOP-62 NSCLC it was 96.4%; with NCI-H460 lung, 105%; in the assay with HOP-92 NSCLC, 104%. Also, the growth in the assay with A549/ATCC NSCLC is 106%; in the assay on 786-0 renal, 98.9%; in the assay on COLO 205 colon, 104%.
